Assay [1] relates to Wnt5a (protein binding on small-molecule microarray). Description: small molecules binding Wnt5a protein – biophysical, small-molecule microarray, 635/667 nm fluorescence, primary screen (AID 1142).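 Also: fluorescence read at 667 nm with signal to noise per printed feature.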 To be noted: 635 nm fluorescence, higher = more signal.
A short description of assay [2]: ATP-based viability of Huh7 replicon cells – cell-based, CellTiter-Glo luminescence, basal, 48 h, cytotoxicity control for HCV replication inhibitor project, primary screen (AID 1143).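 Also: Huh7 hepatoma cells carrying a hepatitis C replication reporter with no stimulus; test concentration not given here.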 To be noted: higher = more signal, called active from +8 up or from −8 down.
The nature of assay [3]: basal CRE-LacZ reporter activity in PC12 – cell-based, unstimulated, primary screen (AID 1145). To be noted: no forskolin, luminescence, 4.5 h, higher = more signal, called active from +8 up or from −8 down.
Assay [4] in a line: forskolin-driven CRE-LacZ activity in PC12 – cell-based, CRE-LacZ reporter, forskolin-stimulated, primary screen (AID 1146).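 Also: PC12 cells with 6xCRE LacZ reporter stimulated by forskolin 10 µM; beta-galactosidase reporter signal reflecting CREB driven transcription.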 To be noted: luminescence, 4.5 h, higher = more signal, called active from +8 up or from −8 down.
Assay [5] has as its target Streptavidin (Streptomyces avidinii) (UniProt P22629). The assay is described as follows: compounds binding control protein streptavidin – biophysical, small-molecule microarray, 635/667 nm fluorescence, artefact control for SMM compound annotation, primary screen (AID 1147).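 Also: signal reflects streptavidin binding to arrayed compounds as a control protein.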 The following applies: higher = more signal.
Assay [6] is described as follows: probe aInhba binding on compound microarray – biochemical, small-molecule microarray, 635/667 nm fluorescence, primary screen (AID 1148).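 Also: score merges 667nm spot fluorescence with signal-to-noise for antibody binding to printed compounds.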 To be noted: higher = more signal.
For assay [7], the target named is Torsin-1A (Homo sapiens) (UniProt O14656). Description: TOR1A wild-type binding on microarray – cell lysate, small-molecule microarray, lysate, 635/667 nm, primary screen (AID 1149). To be noted: COS7 hTOR1A-WT lysate, 635 nm fluorescence, higher = more signal.
Chain of Torsin-1A (Homo sapiens) (O14656 whole entry, looked up): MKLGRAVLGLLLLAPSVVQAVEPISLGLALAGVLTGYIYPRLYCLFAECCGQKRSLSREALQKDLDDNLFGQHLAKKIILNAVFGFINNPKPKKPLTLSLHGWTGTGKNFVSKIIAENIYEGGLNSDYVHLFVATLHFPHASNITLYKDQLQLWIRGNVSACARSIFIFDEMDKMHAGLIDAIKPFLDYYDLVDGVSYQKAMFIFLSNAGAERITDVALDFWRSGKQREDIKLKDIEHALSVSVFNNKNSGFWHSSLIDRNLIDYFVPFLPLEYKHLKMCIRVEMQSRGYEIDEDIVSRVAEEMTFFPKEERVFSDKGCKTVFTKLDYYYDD
The target is the same in assay [8]. Description: torsin A mutant lysate binding on microarrays – cell lysate, small-molecule microarray, COS7 lysate, 635/667 nm fluorescence, primary screen (AID 1150).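 Also: score pools 667 nm emission and signal to noise measuring lysate protein binding.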 To be noted: COS7 hTOR1A mutant lysate, 635 nm fluorescence, higher = more signal.
The test system of assay [9] is Sonic hedgehog protein (Shh). The assay is described as follows: Sonic hedgehog microarray binding compounds – biochemical, small-molecule microarray, 635/667 nm fluorescence, primary screen (AID 1151).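 Also: Shh protein binding to compounds spotted on small-molecule microarray slides; score combines spot fluorescence intensity with signal-to-noise across triplicate slides.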 The following applies: 635 nm fluorescence, higher = more signal.
A short description of assay [10]: optical density shifts of acrAB sulA E. coli – strain DRC41, OD650, 48 h, E. coli filamentation inducer project, primary screen (AID 1152).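 Also: E. coli MC1000 strain DRC41 lacking acrAB efflux pump and sulA.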 The following applies: higher = more signal, called active from +8 up or from −8 down.
A short description of assay [11]: probe aLefty1 binding on compound microarray – biochemical, small-molecule microarray, 635/667 nm fluorescence, primary screen (AID 1153).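 Also: score merges spot fluorescence with signal-to-noise ratio from the scanned slide images.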 The following applies: higher = more signal.
The nature of assay [12]: plasmodial surface anion channel blockers, osmotic lysis – cell-based, P. falciparum Indochina, OD700, 1 h, primary screen (AID 1154). The following applies: P. falciparum Indochina infected RBC osmotic lysis, higher = more signal, called active from +8 up or from −8 down.
A short description of assay [13]: plasmodial surface anion channel blockers, osmotic lysis – cell-based, P. falciparum Indochina, OD700, 2 h, primary screen (AID 1155).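 Also: lysis reports solute entry through the parasite surface anion channel PSAC.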 The following applies: P. falciparum Indochina infected erythrocytes, higher = more signal, called active from +8 up or from −8 down.
Assay [14] is described as follows: changes in parasitized red cell lysis, either direction – P. falciparum Indochina, OD700, 3 h, PSAC antagonist project, primary screen (AID 1156). The following applies: P. falciparum-infected erythrocytes, osmotic lysis, higher = more signal, called active from +8 up or from −8 down.
A short description of assay [15]: plasmodial surface anion channel blockers, osmotic lysis – cell-based, P. falciparum Indochina, OD700, 18 h, primary screen (AID 1157). To be noted: P. falciparum Indochina infected erythrocytes, osmotic lysis OD700, 18 h; higher = more signal, called active from +8 up or from −8 down.
Assay [16] is described as follows: S6 kinase pathway phospho-S6 level changes – cell-based, A549, cytoblot, luminescence, serum-stimulated, primary screen (AID 1158).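 Also: serum-stimulated A549 lung adenocarcinoma cells; signal is phosphorylated S6 detected by cytoblot immunostaining with HRP secondary.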 To be noted: 5 h, higher = more signal.
In assay [17] the target is NADPH oxidase 2 (Homo sapiens) (UniProt P04839). The assay is described as follows: compounds shifting NOX2 Amplex Red fluorescence – cell-based, HEK293-NOX2, PMA-stimulated, NOX inhibitor project, primary screen (AID 1159). Also: test concentration not given here. The following applies: 45 min, higher = more signal, called active from +8 up or from −8 down.
Chain of NADPH oxidase 2 (Homo sapiens) (P04839 whole entry, looked up): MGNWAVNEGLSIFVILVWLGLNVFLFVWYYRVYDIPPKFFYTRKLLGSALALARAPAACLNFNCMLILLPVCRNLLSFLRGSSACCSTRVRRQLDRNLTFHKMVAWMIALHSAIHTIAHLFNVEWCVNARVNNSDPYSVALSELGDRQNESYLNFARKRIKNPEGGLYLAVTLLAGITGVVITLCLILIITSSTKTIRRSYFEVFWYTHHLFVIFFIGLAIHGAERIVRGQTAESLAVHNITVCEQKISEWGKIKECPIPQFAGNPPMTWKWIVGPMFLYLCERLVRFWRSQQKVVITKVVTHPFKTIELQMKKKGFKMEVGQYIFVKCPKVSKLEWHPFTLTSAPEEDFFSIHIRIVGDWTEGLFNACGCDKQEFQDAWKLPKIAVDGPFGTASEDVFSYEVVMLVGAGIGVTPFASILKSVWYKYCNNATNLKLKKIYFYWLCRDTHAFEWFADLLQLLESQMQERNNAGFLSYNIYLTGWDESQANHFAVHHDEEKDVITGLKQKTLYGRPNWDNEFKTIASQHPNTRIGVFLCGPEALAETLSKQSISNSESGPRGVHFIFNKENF
In assay [18] the target is NADPH oxidase 4 (Homo sapiens) (UniProt Q9NPH5). The assay is described as follows: compounds shifting NOX4 Amplex Red fluorescence – cell-based, HEK293-NOX4, tetracycline-induced, NOX inhibitor project, primary screen (AID 1160). The following applies: HEK293-NOX4, Amplex Red H2O2 fluorescence, 45 min; higher = more signal, called active from +8 up or from −8 down.
Chain of NADPH oxidase 4 (Homo sapiens) (Q9NPH5 whole entry, looked up): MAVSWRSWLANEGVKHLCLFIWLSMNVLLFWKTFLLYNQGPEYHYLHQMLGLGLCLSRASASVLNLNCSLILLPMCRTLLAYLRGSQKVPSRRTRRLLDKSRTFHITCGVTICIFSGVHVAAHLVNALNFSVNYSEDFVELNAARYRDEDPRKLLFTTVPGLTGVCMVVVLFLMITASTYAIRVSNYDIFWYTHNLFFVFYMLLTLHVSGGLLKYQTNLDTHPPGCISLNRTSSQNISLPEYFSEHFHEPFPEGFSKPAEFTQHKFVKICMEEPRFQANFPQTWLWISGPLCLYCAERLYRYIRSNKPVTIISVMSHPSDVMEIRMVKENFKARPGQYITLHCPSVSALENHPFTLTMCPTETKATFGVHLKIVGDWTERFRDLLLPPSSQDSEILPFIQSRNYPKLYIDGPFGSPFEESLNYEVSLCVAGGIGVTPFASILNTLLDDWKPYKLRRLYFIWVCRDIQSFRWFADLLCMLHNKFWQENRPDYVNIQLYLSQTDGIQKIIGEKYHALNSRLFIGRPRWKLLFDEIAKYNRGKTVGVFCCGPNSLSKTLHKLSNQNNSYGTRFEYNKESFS
Assay [19] concerns the target NADPH oxidase 5 (Homo sapiens) (UniProt Q96PH1). Description: compounds shifting NOX5 Amplex Red fluorescence – cell-based, HEK293-NOX5, NOX inhibitor project, primary screen (AID 1161). The following applies: HEK293-NOX5, ionomycin, 45 min, higher = more signal.

Calls of active or inactive are those of the source.

Chain of NADPH oxidase 5 (Homo sapiens) (Q96PH1 whole entry, looked up): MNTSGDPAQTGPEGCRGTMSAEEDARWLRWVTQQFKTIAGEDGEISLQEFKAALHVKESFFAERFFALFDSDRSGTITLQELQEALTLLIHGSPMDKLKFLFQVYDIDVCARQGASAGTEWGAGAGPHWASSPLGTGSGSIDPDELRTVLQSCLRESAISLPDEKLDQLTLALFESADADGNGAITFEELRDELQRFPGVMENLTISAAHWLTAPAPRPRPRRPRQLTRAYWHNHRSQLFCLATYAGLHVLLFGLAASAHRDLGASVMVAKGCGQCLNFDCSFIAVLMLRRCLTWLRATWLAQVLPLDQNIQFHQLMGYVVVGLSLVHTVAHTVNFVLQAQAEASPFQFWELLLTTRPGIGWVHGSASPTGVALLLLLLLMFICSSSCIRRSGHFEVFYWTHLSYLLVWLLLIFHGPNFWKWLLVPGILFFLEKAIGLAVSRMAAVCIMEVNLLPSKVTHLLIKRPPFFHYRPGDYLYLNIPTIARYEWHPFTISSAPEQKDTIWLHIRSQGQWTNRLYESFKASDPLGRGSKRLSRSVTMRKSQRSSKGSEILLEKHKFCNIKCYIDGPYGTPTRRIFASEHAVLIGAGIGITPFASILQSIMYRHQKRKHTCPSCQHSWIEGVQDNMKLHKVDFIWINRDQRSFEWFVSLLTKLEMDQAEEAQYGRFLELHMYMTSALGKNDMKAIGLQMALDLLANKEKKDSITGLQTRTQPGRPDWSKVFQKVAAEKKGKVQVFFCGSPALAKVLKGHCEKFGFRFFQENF
Chain of Streptavidin (Streptomyces avidinii) (P22629 whole entry, looked up): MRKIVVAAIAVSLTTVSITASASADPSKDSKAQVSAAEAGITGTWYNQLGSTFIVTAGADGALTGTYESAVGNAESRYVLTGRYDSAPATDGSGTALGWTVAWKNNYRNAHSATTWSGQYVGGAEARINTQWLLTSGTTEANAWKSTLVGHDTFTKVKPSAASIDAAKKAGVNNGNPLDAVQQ

In the case of `CO[C@@H]1COC(=O)[C@H](COCc2ccccc2)NC(=O)CC=C[C@@H](C)[C@H](OC)COC(=O)[C@H](COCc2ccccc2)NC(=O)CC=C[C@H]1C`, the composite z-score in assay [1] is 0.0648; in assay [5], -0.405; in [6], -0.2; with Torsin-1A (Homo sapiens) [7], 0.692; with Torsin-1A (Homo sapiens) [8] it was 0.209; in assay [9] it was 0.839. This compound gave a composite z-score in assay [11] of 0.113. Further, the z-score in [2] was -0.853 (inactive); in [3], 0.336 (inactive); in assay [4], -0.401 (inactive); in [10], -0.207 (inactive); in [12], -0.279 (inactive); in assay [13], -0.562 (inactive). Moreover, the z-score is -0.646 (inactive) in assay [14]; -1.73 (inactive) in [15]; 0.37 in [16]; 1.15 (inactive) in [17]; 0.931 (inactive) in assay [18]; 0.314 in assay [19].

With `C=C(COC)/C(=C/C[C@@H](OC(C)=O)c1cccc(OCCO)c1)c1cc(C(=O)OC)ccc1OC`, the composite z-score in assay [1] is 0.0467; in assay [5], -0.798; in assay [6], -0.0221; in the assay with Torsin-1A (Homo sapiens) [7], 0.284; in the assay with Torsin-1A (Homo sapiens) [8] it was -0.0193; in assay [9] it was 0.654. In assay [11], this compound gave a composite z-score of 0.0319. Moreover, the z-score in assay [2] was -1.42 (inactive); in assay [3], 4.69 (inactive); in assay [4], -1.89 (inactive); in assay [10], 1.37 (inactive); in assay [12], 15.7 (active); in assay [13], 0.098 (inactive). Further, the z-score in [14] was 0.363 (inactive); in assay [15], -1.44 (inactive); in assay [16], -0.316; in assay [17], 1.51 (inactive); in assay [18] it was 1.28 (inactive); in assay [19] it was -1.1.

Turning to `C[C@]1(C(=O)NCc2ccccc2)c2ccccc2C(=O)N(Cc2cc(C(F)(F)F)cc(C(F)(F)F)c2)[C@H]1c1ccc(CO)cc1`, the composite z-score in assay [1] turned out to be 0.944; in assay [5] it was 0.157; in assay [6], 0.447; with Torsin-1A (Homo sapiens) [7], 0.462; with Torsin-1A (Homo sapiens) [8] it was 0.334; in assay [9] it was 1.51. Also, in assay [11], the composite z-score was determined as 0.364. Besides, the z-score is -5.26 (inactive) in assay [2]; -0.735 (inactive) in [3]; -1.41 (inactive) in [4]; 2.32 (inactive) in assay [10]; 6.25 (inactive) in [12]; 1.11 (inactive) in assay [13]. Besides, the z-score in assay [14] is 0.709 (inactive); in [15] it was 0.448 (inactive); in assay [16], 3.92; in [17], -1.35 (inactive); in assay [18], -1.03 (inactive); in [19], -1.

Regarding `CCN1C(C)=C(C(=O)OC)[C@@H](c2ccccc2)N2C(=O)[C@](O)(C(=O)OC)[C@@H](c3ccccc3)C(C(C)=O)=C12`, the composite z-score in assay [1] is 0.223; in assay [5], -0.0371; in assay [6] it was -0.177; with Torsin-1A (Homo sapiens) [7], 0.142; in the assay with Torsin-1A (Homo sapiens) [8] it was 0.355; in [9], 1.75. In addition, in [11], the composite z-score was -0.0111. Also, the z-score in assay [2] was -5.29 (inactive); in assay [3], 0.106 (inactive); in [4], -1.04 (inactive); in assay [10], -0.461 (inactive); in [12], 2.31 (inactive); in assay [13], 0.414 (inactive). For the same compound, the z-score in assay [14] was 0.291 (inactive); in assay [15] it was 0.0714 (inactive); in [16], 3.95; in assay [17] it was -0.211 (inactive); in assay [18], -0.585 (inactive); in assay [19] it was 1.35.

As to `CN1C2C=C(c3ccc(CO)cc3)C(C3C(=O)N(C(N)=O)C(=O)C32)C1c1cccs1` (configuration not stated), the composite z-score in assay [1] was -0.25; in [5], -0.487; in assay [6], -0.0791; in the assay with Torsin-1A (Homo sapiens) [7] it was 0.0899; with Torsin-1A (Homo sapiens) [8], 0.782; in assay [9] it was 1.4. In assay [11], this compound had a composite z-score of -0.0893. The z-score in [2] was -0.975 (inactive); in assay [3], 2.09 (inactive); in [4], -1.5 (inactive); in assay [10] it was 1.37 (inactive); in [12], 2.26 (inactive); in assay [13], -1.44 (inactive). Moreover, the z-score is -0.71 (inactive) in [14]; -1.37 (inactive) in assay [15]; -0.402 in [16]; 1.57 (inactive) in assay [17]; -0.124 (inactive) in assay [18]; -0.0981 in assay [19].

Consider `O=C1c2ccccc2[C@](Cc2ccccc2I)(C(=O)NCc2ccccc2)[C@H](c2ccc(CO)cc2)N1Cc1ccccc1C(F)(F)F`, for which the composite z-score was -0.246 in [1]; -0.409 in [5]; -0.0313 in assay [6]; -0.635 in the assay with Torsin-1A (Homo sapiens) [7]; -0.162 in the assay with Torsin-1A (Homo sapiens) [8]; -0.197 in assay [9]. In addition, the composite z-score in assay [11] was -0.103. Further, the z-score in [2] is -2.5 (inactive); in assay [3], 0.0909 (inactive); in assay [4], -0.487 (inactive); in assay [10] it was 1.73 (inactive); in assay [12], 1.62 (inactive); in assay [13], -0.664 (inactive). The z-score was -0.345 (inactive) in assay [14]; -1.24 (inactive) in [15]; 0.524 in assay [16]; 0.617 (inactive) in assay [17]; -0.738 (inactive) in assay [18]; 2.32 in assay [19].

`COC(=O)C1=CC(c2ccc(CO)cc2)=CC(C2CC2)N(Cc2sc3ccccc3c2Cl)C=C1C(=O)OC` (configuration not stated): the composite z-score in [1] stood at 0.213; in [5] it was 2.25; in assay [6] it was 0.23; with Torsin-1A (Homo sapiens) [7], 0.454; with Torsin-1A (Homo sapiens) [8], 1.45; in assay [9], 0.313. This compound also yielded a composite z-score in assay [11] of 0.385. The z-score in [2] is -5.35 (inactive); in assay [3] it was 0.272 (inactive); in assay [4] it was -1.57 (inactive); in assay [10] it was -0.248 (inactive); in [12], 13.7 (active); in assay [13], 0.815 (inactive). Also, the z-score is -0.994 (inactive) in assay [14]; -1.07 (inactive) in assay [15]; 0.983 in assay [16]; -0.872 (inactive) in [17]; -0.189 (inactive) in assay [18]; -0.0786 in [19].

With `C=CC[C@@]1(C(=O)N2CCOCC2)N=C(c2ccc(OCCCO)cc2)O[C@@H]1c1ccccc1`, the composite z-score in assay [1] was -0.0454; in [5], -0.0392; in [6], -0.151; with Torsin-1A (Homo sapiens) [7], 0.0827; with Torsin-1A (Homo sapiens) [8], 1.2; in assay [9] it was -0.571. In assay [11], this compound showed a composite z-score of -0.269. For the same compound, the z-score in [2] was -1.33 (inactive); in assay [3], 0.437 (inactive); in [4], -0.354 (inactive); in assay [10] it was 1.24 (inactive); in assay [12], 20.8 (active); in assay [13], 4.03 (inactive). The z-score in assay [14] was 2.25 (inactive); in assay [15], 1.11 (inactive); in assay [16], -0.115; in assay [17] it was -1.04 (inactive); in assay [18], 0.471 (inactive); in assay [19], -1.

These data come from PubChem BioAssay.
